Assay outcomes deposited in PubChem by The Scripps Research Institute Molecular Screening Center.
Shown are actives, neighbours in structure and some others; about 2% of the full set was active somewhere.
LYPLA2 counter: LYPLA2 (human) inhibition in PME1 counter-screen; O95372; recombinant LYPLA2, FP-Rh probe fluorescence polarization; inhibition, % at 5.9 µM; 0.38% of 320,000 active; AID 2177;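 active means inhibition above the screen-wide mean plus 3 SD, limit set per campaign, cut at about 26% in these data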;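 further: 0% = LYPLA2 with DMSO and 100% = wells lacking LYPLA2 enzyme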
LYPLA1 inh: counter-screen for PME1 inhibitors: inhibitors of human LYPLA1; 0.16% of 320,000 active; recombinant LYPLA1, FP-Rh probe fluorescence polarization; O75608; AID 2174; inhibition, % at 5.9 µM;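 active means inhibition above the mean of all tested compounds plus 3 SD, set per campaign, cut at about 14% in these data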;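 further: inhibitors block serine hydrolase probe labeling of LYPLA1 so polarization falls; 0% = enzyme with DMSO and 100% = wells lacking LYPLA1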
PREPL inhibitor: inhibitors of human prolyl oligopeptidase-like enzyme PREPL | Q4J6C6 | recombinant PREPL, fluorescence polarization activity-based probe | inhibition, % at 5.96 µM | 0.68% of 320,000 active; in the data active means inhibition above about 43%;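 further: 0% = enzyme with DMSO and 100% = wells lacking enzyme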
Target sequence (Q4J6C6 whole entry, looked up): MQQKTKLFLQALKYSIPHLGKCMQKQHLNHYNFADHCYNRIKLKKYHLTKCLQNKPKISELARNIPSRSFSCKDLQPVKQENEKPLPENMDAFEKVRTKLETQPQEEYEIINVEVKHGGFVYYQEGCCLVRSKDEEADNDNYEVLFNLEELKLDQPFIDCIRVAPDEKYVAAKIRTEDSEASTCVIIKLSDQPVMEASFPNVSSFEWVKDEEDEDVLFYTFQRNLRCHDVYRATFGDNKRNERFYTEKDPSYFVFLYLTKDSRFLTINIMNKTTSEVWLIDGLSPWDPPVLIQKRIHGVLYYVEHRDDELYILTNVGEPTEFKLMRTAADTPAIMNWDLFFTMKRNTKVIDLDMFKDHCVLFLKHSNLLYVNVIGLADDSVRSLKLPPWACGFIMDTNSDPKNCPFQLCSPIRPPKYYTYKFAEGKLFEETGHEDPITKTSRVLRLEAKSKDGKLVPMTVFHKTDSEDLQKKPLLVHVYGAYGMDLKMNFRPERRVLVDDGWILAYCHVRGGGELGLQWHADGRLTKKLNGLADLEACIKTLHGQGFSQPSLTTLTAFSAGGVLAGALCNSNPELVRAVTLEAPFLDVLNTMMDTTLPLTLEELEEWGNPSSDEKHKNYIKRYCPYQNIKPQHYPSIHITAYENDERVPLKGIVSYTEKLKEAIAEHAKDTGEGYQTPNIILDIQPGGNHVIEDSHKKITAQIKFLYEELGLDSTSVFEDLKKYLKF
GSTO1 counter: blocks human GSTO1 in RBBP9 counter-screen | P78417 | recombinant GSTO1, activity-based probe fluorescence polarization | inhibition, % at 5.96 µM | 1.1% of 300,000 active | AID 1974;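 active means inhibition above the campaign mean inhibition plus 3 SD, cut at about 35% in these data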;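 further: 0% = GSTO1-1 with DMSO and 100% = wells lacking GSTO1-1 enzyme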
Fam108B inh: blocks mouse Fam108B hydrolase in RBBP9 counter-screen; recombinant Fam108B, FP-Rh probe fluorescence polarization; inhibition, % at 9.51 µM; 0.33% of 300,000 active; AID 1947;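 active means inhibition above the screen mean inhibition plus 3 SD, computed separately per campaign, cut at about 18% in these data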;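 further: inhibitors lower polarization as less probe binds the enzyme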
PME-1 primary: blocks human protein phosphatase methylesterase 1; recombinant PME-1, FP-Rh probe fluorescence polarization; inhibition, % at 5.9 µM; 0.53% of 320,000 active; AID 2130;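 active means inhibition above the campaign mean of all compounds plus 3 SD, cut at about 26% in these data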;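 further: competitive labeling of PME-1 active site by serine hydrolase directed probe; 0% = PME-1 with DMSO and 100% = wells lacking PME-1 enzyme; inhibitors block probe labeling so polarization falls and inhibition rises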
GSTO1 inh conf: confirmation of human GSTO1 inhibitors. shares compounds with GSTO1 counter. recombinant GSTO1, probe fluorescence polarization. inhibition, % at 5.96 µM. 54% of 2,400 active. AID 2176;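 active means inhibition above the primary screen's cutoff, its mean inhibition plus 3 SD, cut at about 35% in these data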;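 further: loss of polarization as inhibitors block binding of rhodamine sulfonate ester activity probe; 0% = GSTO1 with DMSO and 100% = wells lacking GSTO1 enzyme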
GSTO1 ABPP inh: GSTO1 (human) inhibition by gel ABPP. shares compounds with GSTO1 counter. recombinant GSTO1, gel ABPP SE-Rh probe fluorescence. inhibition, % at 1 µM. 30% of 130 active. AID 463110;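 active means inhibition of the enzyme GSTO1 above about 75%, limit read from the data; inactive means inhibition below that limit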
* hit, by the source's call; . = no result shown.

SMILES	LYPLA2 counter	LYPLA1 inh	PREPL inhibitor	GSTO1 counter	Fam108B inh	PME-1 primary	GSTO1 inh conf	others
Cc1cc2c(NC(=O)CC(C)(C)CC(=O)O)cccc2nn1	2.2	-0.3	14.6	42.5*	3.7	-6.7	6.7
Nn1cnnc1N/N=C/c1ccc(Cl)c([N+](=O)[O-])c1	-7.0	-0.7	14.5	38.8*	-3.8	-1.8	6.1
COc1cccc(-n2sc3c(c2=S)-c2cc(OC)ccc2NC3(C)C)c1	8.4	3.6	6.0	-33.5	4.9	-1.0	.
CCOC(=O)C1CCN(C(=O)c2c(C)oc3c2C(=O)c2ccccc2C3=O)CC1	5.4	-1.7	4.3	44.5*	4.9	1.9	47.6*
CC(C)c1cc2c(c(O)c1O)[C@@]13CCCC(C)(C)C1CC2OC3=O (some centres undefined)	2.3	-5.1	2.6	40.6*	-2.2	-3.6	8.1
COc1ccc(-c2cc(C(=O)N/N=C(\C)c3cccnc3)c3ccccc3n2)c(OC)c1	0.1	-0.6	15.0	10.2	2.5	2.4	.
Cc1ccc(NC(=O)COC(=O)c2ccccc2-c2nc3ccccc3s2)c(C)c1	0.5	-1.7	-4.4	-1.5	-1.8	7.8	.
COc1cc2c(cc1NC(=O)Nc1ccc(C)cc1)oc1ccccc12	-17.6	-7.2	2.2	-14.4	4.6	11.7	.
COC(=O)c1ccc(CC(=O)c2ccc(O)cc2O)o1	-4.6	-6.7	-2.3	11.3	0.2	-10.3	.
COc1ccc(OC)c(NC(=O)NC2(C(F)(F)F)Oc3ccccc3O2)c1	-0.2	-5.4	14.3	56.5*	1.0	4.4	6.7
Cc1nn(C2CCS(=O)(=O)C2)c(C)c1C=O (centres undefined)	3.0	-0.2	3.3	9.0	-3.2	1.6	.
O=C(COC(=O)c1cc(=O)c2ccccc2o1)Nc1ccccc1F	.	.	22.2	.	.	.	.
COCCn1c(SCC(=O)N2CCCCCC2)nnc1-c1ccco1	0.1	-1.8	-3.4	39.5*	4.9	-0.5	7.3
COc1ccccc1NC(=O)NCCN1C(=O)C2C3C=CC(C3)C2C1=O (centres undefined)	-1.2	3.5	-6.4	1.6	2.1	2.0	.
COc1ccc(-c2cc(C(=O)Nc3c(C)nn(Cc4ccccc4Cl)c3C)no2)cc1OC	4.3	-1.0	-17.9	-3.4	-5.2	-8.6	.
COC(=O)CCCC1=CC2=C(c3ccccc3)C(=O)C(C)(OC(=O)C3CCCC3)C(=O)C2=CN1Cc1ccc2c(c1)OCO2 (centres undefined)	-5.3	-5.0	14.0	48.2*	0.7	-3.6	13.4
O=C(CSc1nnc(SCc2ccccc2)s1)N/N=C/c1ccc(Cl)cc1Cl	-11.1	-0.5	-2.7	2.1	2.7	3.1	.
Nc1ccc(Oc2ncccn2)cc1	10.2	1.3	3.9	65.0*	7.6	8.4	8.7
Nc1c(Cl)c(Cl)nc(C(=O)OCC(=O)N2CCCC2=O)c1Cl	2.3	1.9	-11.9	4.0	2.6	2.8	.
CC1=NN(c2ccccc2)C(=O)/C1=C\c1ccc(Br)s1	-0.2	-4.3	-2.9	16.2	7.7	3.9	.
O=C(Nc1ccccn1)c1ccc(Cl)c(S(=O)(=O)N2CCc3ccccc32)c1	-16.6	-14.5	-11.7	.	.	-10.8	.
O=C(COC(=O)CNC(=O)c1ccc(Cl)c([N+](=O)[O-])c1)NC(=O)CN1CCCC1=O	3.5	-0.2	0.2	-0.5	-4.2	0.2	.
CCOc1ccccc1N(CC(=O)Nc1ccccc1C(=O)N1CCCC1)S(C)(=O)=O	0.4	4.1	1.4	2.6	-3.0	-5.6	.
CC(=O)Nc1ccc(NC(=O)CCS(=O)(=O)c2ccc3c(c2)oc(=O)n3C)cc1	-2.3	-3.0	2.2	1.9	-0.9	-2.5	.
CCCCNC(=O)c1ccc2nc(-c3ccco3)c(-c3ccco3)nc2c1	-11.7	-12.0	41.5	70.4*	8.0	2.9	24.2
SMILES	LYPLA2 counter	LYPLA1 inh	PREPL inhibitor	GSTO1 counter	Fam108B inh	PME-1 primary	GSTO1 inh conf	others
Clc1cccc(-c2nc(-c3ccc(-c4nn[nH]n4)cc3)no2)c1	-4.7	-17.7	-12.7	.	.	-22.4	.
Cc1ccc(CN(C)C(=O)c2cc(COc3cccc(C(F)(F)F)c3)on2)o1	-4.1	-10.0	5.6	-7.7	-3.2	-9.4	.
O=C(Nc1ccccc1)Nc1ccc(O)c2ccccc12	-8.1	-13.1	19.4	47.0*	10.6	16.2	37.9*
N#C/C(=C\c1cc(O)c(O)c(O)c1)C(N)=O	-8.6	-4.0	0.7	58.8*	1.7	-8.3	14.7
CCCCn1c(N)c(N(CC(C)C)C(=O)CCNC(=O)c2ccc(Br)cc2)c(=O)[nH]c1=O	1.1	0.7	5.8	-4.2	-0.7	1.5	.
OCCC1CN(C/C=C/c2ccco2)CCN1Cc1ccccc1 (centres undefined)	-3.8	1.3	12.2	8.7	-3.0	1.7	.
COc1ccccc1N=Nc1ccc(O)c2ncccc12	2.4	-1.9	13.0	50.9*	7.0	13.1	9.8
CCC(=O)N(C1=C(NC)C(=O)c2ccccc2C1=O)C(C)C	-1.4	-0.6	15.7	50.2*	1.0	0.9	12.6
Cc1c(N=c2c(=O)c3ccccc3c2=O)c(=O)n(-c2ccccc2)n1C	-1.4	0.3	43.2*	57.0*	1.4	-6.7	76.8*
O=C(c1ccc2nc(-c3ccco3)c(-c3ccco3)nc2c1)N1CCN(c2ncccn2)CC1	12.7	0.7	60.7*	68.2*	13.9	15.6	21.8
O=C(CCCSc1ccccc1)Nc1nc(-c2ccccn2)cs1	-0.9	-2.8	4.2	6.3	-0.9	1.1	.
Oc1ccc(O)c(-c2cnns2)c1	-3.3	-6.9	4.9	88.9*	2.1	1.4	-5.2
CCOc1ccc(S(=O)(=O)Nc2cccc(C(=O)NCC3CCCO3)c2)cc1 (centres undefined)	-0.5	-0.6	-2.0	7.8	-0.3	-1.5	.
O=C(CSc1nc2ccccc2o1)N/N=C/c1ccc(O)c(O)c1	-3.7	-5.5	9.5	56.8*	1.2	-3.2	11.5
Oc1ccc(Br)cc1C=Nc1ccc(Cl)cc1	-1.6	0.5	-7.6	0.7	-2.9	-3.2	.
CSc1ccc(C2NC(=O)c3ccccc3N2)cc1 (centres undefined)	6.0	0.4	-1.2	-2.5	-0.9	5.7	.
O=c1[nH]c(C2CCN(S(=O)(=O)c3ccccc3F)CC2)nc2c1nnn2Cc1ccc2c(c1)OCCO2	0.7	3.6	-9.1	0.1	-0.2	7.0	.
Cc1ccsc1C(=O)N1CCCC(C(=O)c2cc(F)ccc2F)C1 (centres undefined)	-4.5	-0.9	15.0	6.4	-7.9	14.4	.
CC(=O)c1cnc2ncnn2c1C	2.8	-0.2	9.1	2.3	-6.4	5.1	.
O=C(N/N=C/c1ccc([N+](=O)[O-])o1)c1ccc(NS(=O)(=O)c2cccs2)cc1	-1.3	-8.6	24.8	55.0*	18.1	-4.1	19.4
Cc1ccc(-c2csc3nc4cc(C(=O)NC5CCC(O)CC5)ccc4c(=O)n23)cc1 (centres undefined)	-1.0	-1.5	11.0	38.9*	-4.0	-1.5	21.5
CCc1cc(=O)oc2cc(OC(C)=O)cc(OC(C)=O)c12	6.8	1.0	10.1	47.1*	-2.0	8.4	2.9
